# Results filed as inconclusive are left out. A number with no mark means an inactive call. Active and inactive are the calls of the source. The call rests on the fitted dose curve; in most records, active means well fitted cell-killing curve with a large enough effect; inconclusive means small, poorly fitted or top-dose-only effect; inactive means no such curve, though single readings can be large or run the other way.
# Assay: qHTS of pediatric cancer cell lines to identify multiple opportunities for drug repurposing: Primary screen for SJ-GBM2 cells (AID 1347091);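 on activity change, negative = cytotoxic: plate controls were DMSO neutral control for no effect and bortezomib for full effect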
# Settings: SJ-GBM2 viability, CellTiter-Glo luminescence, 48 h; series mostly up to 46 µM; activity change, negative = cytotoxic: at the top concentration
# Method in brief: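 Cell viability, CellTiter-Glo luminescence; 500-1,000 cells/well, 8- or 11-point titration, 48 h compound exposure at 37 degrees C, 5% CO2. Controls: DMSO neutral, bortezomib 2.3 µM final as positive.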
# Potency means the concentration at half of the fitted maximal effect.
Structure (SMILES),"activity change, negative = cytotoxic [%]",Potency
COc1cc(C)c(C=CC(C)=CC=CC(C)=CC(=O)O)c(C)c1C,-0.156,
NC(=O)c1ncn([C@@H]2O[C@H](CO)[C@@H](O)[C@@H]2O)c1O,25.4,
COc1cccc2c1C(=O)c1c(O)c3c(c(O)c1C2=O)C[C@@](O)(C(C)=O)C[C@H]3O[C@H]1C[C@H](N)[C@H](O)[C@H](C)O1,,66.2 nM (active)
O=C(Nc1cccc(Nc2ncc(Br)c(NCCc3cnc[nH]3)n2)c1)N1CCCC1,,5900 nM (active)
CC(C)OC(=O)[C@H](C)N[P@](=O)(OC[C@H]1O[C@@H](n2ccc(=O)[nH]c2=O)[C@](C)(F)[C@H]1O)Oc1ccccc1,11,
CC(=O)NC(CS)C(=O)O (stereo unspecified),5.58,
O=C1NC(=O)C(=Cc2ccc3nccc(-c4ccncc4)c3c2)S1,,93.5 nM (active)

# Assay: qHTS of pediatric cancer cell lines to identify multiple opportunities for drug repurposing: Primary screen for A673 cells (AID 1347092); further: nearly all actives have a fitted effect of over 45% in size; on activity change, negative = cytotoxic: on the % scale 0 is the no-effect control and ±100 the full control effect
# Settings: A673 Ewing sarcoma viability, CellTiter-Glo ATP luminescence, 48 h; series mostly up to 46 µM; activity change, negative = cytotoxic: at the top concentration
# Method in brief: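 Titration-based qHTS on A673 cells: MIPE compounds spanned 11 points (0.78 nM to 46 µM final), NPC compounds 8 points (0.59 nM to 46 µM final). Viability after 48 h was measured by ATP luminescence.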
Structure (SMILES),Potency,"activity change, negative = cytotoxic"
COc1cc2c(cc1O)CCC1C2CC[C@@]2(C)C1CC[C@@H]2O (stereo partly specified),3720 nM (active),
C=Cc1c(C)c2cc3nc(cc4[nH]c(cc5nc(cc1[nH]2)C(C)=C5CCC(=O)O)c(CCC(=O)OC)c4C)[C@@]1(C)C3=CC=C(C(=O)OC)[C@H]1C(=O)OC,37.2 nM (active),
CCc1ccc(C(=O)Nc2cc(CN3CCN(C)CC3)cc(C(F)(F)F)c2)cc1C#Cc1cnc2ccnn2c1,9350 nM (active),
CC(=O)N[C@@H]1[C@H](O[C@@H]2c3ccc(c(Cl)c3)Oc3cc4cc(c3O[C@H]3O[C@H](CO)[C@@H](O)[C@H](O)[C@H]3NC(=O)CCCCCCCC(C)C)Oc3ccc(cc3Cl)C[C@H]3NC(=O)[C@H](N)c5ccc(O)c(c5)Oc5cc(O)cc(c5)[C@H](NC3=O)C(=O)N[C@H]4C(=O)N[C@H]3C(=O)N[C@@H]2C(=O)N[C@@H](C(=O)O)c2cc(O)cc(O[C@H]4O[C@H](CO)[C@@H](O)[C@H](O)[C@H]4O)c2-c2cc3ccc2O)O[C@H](CO)[C@@H](O)[C@@H]1O,,9.26%
Cc1[nH]c(C=C2C(=O)Nc3ccccc32)c(C)c1CCC(=O)O,1180 nM (active),
COc1cc2ncnc(Nc3cccc(Br)c3)c2cc1OC,5.9 nM (active),
N[C@H]1CN(c2c(F)cc3c(=O)c(C(=O)O)cn(C4C[C@@H]4F)c3c2Cl)CC12CC2 (stereo partly specified),,-16.6%
CC(C)Oc1ccc(C(=O)N[C@H](CNC(=O)CN(C)C)Cc2ccc(-c3cn4cccc([C@H](C)O)c4n3)cc2)cc1Cl,148 nM (active),
Nc1nc(N)c2nc(-c3cccc(O)c3)c(-c3cccc(O)c3)nc2n1,2350 nM (active),
COc1cc(OC)cc(-c2ccc3ncc4ccc(=O)n(-c5ccc(N6CCNCC6)c(C(F)(F)F)c5)c4c3c2)c1,935 nM (active),
CN(N=O)C(=O)N[C@H]1C(O)OC(CO)[C@@H](O)[C@H]1O (stereo partly specified),,-4.87%
COc1cc(N2CCC(C(N)=O)CC2)ccc1Nc1nc(N)c(Cl)c(Nc2ccccc2S(=O)(=O)C(C)C)n1,1180 nM (active),
C[C@H](CCC(=O)O)[C@H]1CCC2C3C[C@H](O)[C@@H]4C[C@H](O)CC[C@]4(C)C3CC[C@@]21C (stereo partly specified),,-24.5%
CC(C)[C@H](CO)Nc1nc(Nc2cccc(Cl)c2)c2ncn(C(C)C)c2n1,14800 nM (active),
CC(C)NC[C@@H](C(=O)N1CCN(c2ncnc3c2[C@H](C)C[C@H]3O)CC1)c1ccc(Cl)cc1,11800 nM (active),
COC(=O)C=CC(=O)OC,7430 nM (active),
COc1ccc(C(C)=O)c(O)c1,2960 nM (active),
O=C1NC(O)CCN1[C@@H]1O[C@H](CO)[C@H](O)[C@H]1O (stereo partly specified),,-7.58%
NC(=NCCCCCCN=C(N)N=C(N)Nc1ccc(Cl)cc1)N=C(N)Nc1ccc(Cl)cc1,2960 nM (active),
CCN(CC)Cc1ccc2cc(COC(=O)Nc3ccc(C(=O)NO)cc3)ccc2c1,1480 nM (active),

Structure (SMILES),Potency,"activity change, negative = cytotoxic"
COc1ccc(S(=O)(=O)Nc2cccnc2Nc2ccc(O)cc2)cc1,235 nM (active),
CNC(=O)c1cccc(-c2ccc3c(N4CCOC[C@H]4C)nc(N4CCOC[C@H]4C)nc3n2)c1,148 nM (active),
NC1=N[C@H]2[C@H](CS[C@H]2CCCCC(=O)O)N1,,-6.11% [at 16.1 µM]
C=CCNc1c(O)cc2c(O)c1C[C@@H](C)C[C@H](OC)[C@@H](O)[C@@H](C)C=C(C)[C@H](OC(N)=O)[C@@H](OC)C=CC=C(C)C(=O)N2,935 nM (active),
Cn1cnc(=N)c2[nH]cnc21,187 nM (active),
O=C(NC1CC1)c1cccc(-c2ccc3c(NC(=O)C4CC4)n[nH]c3c2)c1,372 nM (active),
CN[C@@H]1C[C@H]2O[C@@](C)([C@H]1OC)n1c3ccccc3c3c4c(c5c6ccccc6n2c5c31)C(=O)N[C@H]4O,296 nM (active),
CN(CC(=O)N(Cc1ccc(C2CCCCC2)cc1)c1ccc(C(=O)O)c(O)c1)S(=O)(=O)c1c(F)c(F)c(F)c(F)c1F,9350 nM (active),
COc1cc2c(Nc3ccc(Cl)c(Cl)c3F)ncnc2cc1OCC1C[C@@H]2CN(C)C[C@H]2C1,935 nM (active),
Oc1ccc([C@@H]2Oc3ccc(O)cc3[C@@H]3CCC[C@@H]32)cc1,9350 nM (active),
FC(F)c1nc2ccccc2n1-c1nc(N2CCOCC2)nc(N2CCOCC2)n1,1180 nM (active),
C=C1C(=CC=C2CCC[C@]3(C)[C@@H]([C@H](C)CCCC(C)(C)O)CC[C@@H]23)C[C@@H](O)C[C@@H]1O,1480 nM (active),
COc1cc(C)c(C=CC(C)=CC=CC(C)=CC(=O)O)c(C)c1C,,-10.1%
NC(=O)c1ncn([C@@H]2O[C@H](CO)[C@@H](O)[C@@H]2O)c1O,,6.05%
COc1cccc2c1C(=O)c1c(O)c3c(c(O)c1C2=O)C[C@@](O)(C(C)=O)C[C@H]3O[C@H]1C[C@H](N)[C@H](O)[C@H](C)O1,46.9 nM (active),
O=C(Nc1cccc(Nc2ncc(Br)c(NCCc3cnc[nH]3)n2)c1)N1CCCC1,11800 nM (active),
CC(C)OC(=O)[C@H](C)N[P@](=O)(OC[C@H]1O[C@@H](n2ccc(=O)[nH]c2=O)[C@](C)(F)[C@H]1O)Oc1ccccc1,,-27.2%
CC(=O)NC(CS)C(=O)O (stereo unspecified),,-18.6%
O=C1NC(=O)C(=Cc2ccc3nccc(-c4ccncc4)c3c2)S1,187 nM (active),

# Source: PubChem BioAssay (NCATS)
